Experimental data as given in PubChem BioAssay AID1159580 (chemical genetic matrix, 2015).
Among all 5,500 compounds or so, about 2,000 (36%) were called active. Inconclusive results (about 18%) are left out. No stated cut-off is given here; in the data, active means normalized growth mostly below about 0.91 (no sharp cut-off); inconclusive means no clear call, values can overlap the other calls; inactive means mostly above about 0.92. The list shows a part of the results.

Test: chemical genetic growth profiling, strain panel (AID 1159580);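 further: tested at 20 µM; growth read once vehicle control cultures reached saturation at 30 °C; 1 = growth at the plate median or of vehicle wells; lower values mean less growth of the strain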
Conditions: S. cerevisiae deletion strains, growth OD

Measured: normalized growth

O=C(OC1Cc2c(O)cc(O)cc2OC1c1cc(=O)c(O)c2c(O)c(O)cc(C3Oc4cc(O)cc(O)c4CC3O)c2c1)c1cc(O)c(O)c(O)c1 (configuration not stated)
active: locus YJL187C, strain SWE1 (second series), active compounds read low 0.0967 | locus YJR043C, strain POL32, active compounds read low 0.203 | locus YJR075W, strain HOC1, active compounds read low 0.58 | locus YKL190W, strain CNB1, active compounds read low 0.126 | locus YKR001C, strain vps1, active compounds read low 0.688 | locus YLR039C, strain RIC1, active compounds read low 0.17 | locus YLR058C, strain SHM2, active compounds read low 0.183 | locus YLR262C, strain YPT6 (second series), active compounds read low 0.811 | locus YLR262C, strain YPT6, active compounds read low 0.342 | locus YLR268W, strain sec22, active compounds read low 0.609 | locus YLR330W, strain CHS5, active compounds read low 0.708 | locus YLR342W, strain FKS1 (second series), active compounds read low 0.263 | locus YLR357W, strain rsc2, active compounds read low 0.744 | locus YLR371W, strain rom2, active compounds read low 0.711 | locus YLR418C, strain cdc73, active compounds read low 0.356 | locus YML016C, strain PPZ1, active compounds read low 0.0879 | locus YML032C, strain rad52, active compounds read low 0.879 | locus YMR058W, strain fet3, active compounds read low 0.252 | locus YMR223W, strain ubp8, active compounds read low 0.761 | locus YMR231W, strain pep5, active compounds read low 0.866 | locus YMR307W, strain GAS1, active compounds read low 0.339 | locus YNL067W, strain RPL9B, active compounds read low 0.486 | locus YNL128W, strain TEP1, active compounds read low 0.145 | locus YNL153C, strain GIM3, active compounds read low 0.417 | locus YNL209W, strain ssb2, active compounds read low 0.749 | locus YNL233W, strain BNI4, active compounds read low 0.621 | locus YNR052C, strain pop2, active compounds read low 0.648 | locus YOL006C, strain TOP1, active compounds read low 0.139 | locus YOL147C, strain pex11, active compounds read low 0.865 | locus YOR061W, strain CKA2, active compounds read low 0.383 | locus YOR069W, strain VPS5, active compounds read low 0.485 | locus YOR106W, strain vam3, active compounds read low 0.657 | locus YOR136W, strain idh2, active compounds read low 0.906 | locus YOR144C, strain elg1, active compounds read low 0.915 | locus YOR184W, strain ser1, active compounds read low 0.578 | locus YOR270C, strain vph1, active compounds read low 0.638 | locus YOR290C, strain snf2, active compounds read low 0.827 | locus YPL051W, strain arl3, active compounds read low 0.827 | locus YPL241C, strain CIN2, active compounds read low 0.636 | locus YPR167C, strain met16, active compounds read low 0.878 | strain wtn01, active compounds read low 0.667
inactive: locus YJL187C, strain SWE1, active compounds read low 0.95 | locus YKL009W, strain mrt4, active compounds read low 1.02 | locus YKL068W, active compounds read low 0.996 | locus YKL085W, strain MDH1 (second series), active compounds read low 0.994 | locus YKL085W, strain MDH1, active compounds read low 0.994 | locus YKL160W, strain elf1, active compounds read low 0.969 | locus YKR026C, strain gcn3, active compounds read low 0.967 | locus YKR091W, strain srl3, active compounds read low 1 | locus YLL001W, strain dnm1, active compounds read low 0.967 | locus YLL026W, active compounds read low 0.978 | locus YLL041C, strain sdh2, active compounds read low 0.989 | locus YLR027C, strain aat2, active compounds read low 0.955 | locus YLR102C, strain apc9, active compounds read low 0.973 | locus YLR221C, strain rsa3, active compounds read low 0.925 | locus YLR258W, strain gsy2, active compounds read low 0.946 | locus YLR320W, strain mms22, active compounds read low 0.927 | locus YLR342W, strain FKS1, active compounds read low 0.929 | locus YLR370C, strain arc18, active compounds read low 0.916 | locus YLR384C, strain iki3, active compounds read low 0.971 | locus YML120C, strain ndi1, active compounds read low 0.952 | locus YML124C, strain tub3, active compounds read low 0.958 | locus YMR078C, strain ctf18, active compounds read low 0.973 | locus YMR125W, strain sto1, active compounds read low 1.03 | locus YMR129W, active compounds read low 1 | locus YMR205C, strain PFK2, active compounds read low 0.901 | locus YNL071W, strain lat1, active compounds read low 1 | locus YNL248C, strain rpa49, active compounds read low 0.986 | locus YNL250W, strain rad50, active compounds read low 0.99 | locus YNL271C, strain bni1, active compounds read low 0.963 | locus YNL298W, strain CLA4, active compounds read low 1 | locus YNL307C, strain MCK1, active compounds read low 0.93 | locus YNL322C, strain KRE1 (second series), active compounds read low 1.02 | locus YNR049C, strain mso1, active compounds read low 0.997 | locus YOL012C, strain htz1 0.293 | locus YOR001W, strain rrp6, active compounds read low 0.962 | locus YOR070C, strain gyp1, active compounds read low 0.938 | locus YOR080W, strain dia2, active compounds read low 0.966 | locus YOR083W, strain WHI5, active compounds read low 0.937 | locus YOR265W, strain rbl2, active compounds read low 0.969 | locus YOR316C, strain cot1, active compounds read low 0.958 | locus YPL078C, strain atp4, active compounds read low 0.957 | locus YPL106C, strain sse1, active compounds read low 0.872 | locus YPL240C, strain hsp82, active compounds read low 0.97 | locus YPR119W, strain clb2, active compounds read low 0.988 | locus YPR141C, strain kar3, active compounds read low 0.993 | locus YPR163C, strain tif3, active compounds read low 0.969
